Laboratory results from PubChem BioAssay AID602393 (Broad Institute, 2012).
The campaign covered roughly 350,000 compounds. About 7,000 (2%) were called active. No stated cut-off is given here; in the data, active means activation above about 40%; inconclusive means no clear call, values can overlap the other calls; inactive means below that. Many of the other results were omitted from the sample, so actives are more common in it than they were.

Assay: raisers of Bmi1 knock-in reporter signal – mouse ES cells, Bmi1 luciferase knock-in, single point, esBAF inhibitor project, primary screen (AID 602393);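 further: 0% = median of the plate's neutral control wells and 100% = double that signal; a rise in the Bmi1 reporter signal indicates esBAF inhibition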
Conditions: 24 h, at 12.5 µM, stronger effect = higher value, 100% = twice the neutral-well signal
With `COc1ccccc1N1CCN(C(=O)Cn2nnc(-c3cccs3)n2)CC1` the reporter increase was 3.41% (inactive).
With `CNC[C@@H]1Oc2cc(-c3ccccc3OC)ccc2S(=O)(=O)N([C@H](C)CO)C[C@H]1C` the reporter increase was -6.68% (inactive).
In the case of `COc1cc(/C=C(\C#N)c2nc3ccccc3[nH]2)ccc1O`, the reporter increase is reported as 54.9% (active).
In the case of `Cc1ccc(NC(=O)c2ccn(C(=O)Nc3ccccc3)n2)c(C)c1`, the reporter increase is reported as 33.7% (inactive).
In the case of `CCC(=O)NC[C@H]1[C@@H](c2ccc(C3=CCCC3)cc2)[C@@H](CO)N1C(=O)C1CC1`, the reporter increase is reported as 0.745% (inactive).
With `O=C(NCCC1=CCCCC1)c1ccc(-n2cncn2)cc1` the reporter increase was 42.2% (active).
In the case of `COc1cc(C(=O)NCC2(c3ccccc3)CCCC2)ccc1OC(C)C`, the reporter increase is reported as -10.2% (inactive).
With `CC(=O)c1c(C)[nH]c(C(=O)COC(=O)c2cccs2)c1C` the reporter increase was 48.6% (active).
In the case of `CCCC(=O)N1c2ccc(-c3csc(N)n3)cc2CC1C` (stereo not given), the reporter increase is reported as 41.3% (active).
For `C[C@H](NC(=O)C[C@H]1C=C[C@@H](NC(=O)C2CCOCC2)[C@@H](CO)O1)c1ccccc1`, the reporter increase was 1.15% (inactive).
In the case of `CN(C)C(=O)C[C@@H]1CC[C@@H](NS(=O)(=O)c2ccccc2)[C@H](CO)O1`, the reporter increase is reported as -9.26% (inactive).
With `Cc1ccc(C2=Nc3c(ccc4ccccc34)C(c3ccncc3)=NN2)cc1` the reporter increase was 10% (inactive).
For `CCC(=O)N1C[C@H](C)[C@H](OC)CN(C)C(=O)c2ccc(NC(=O)c3cnccn3)cc2OC[C@@H]1C`, the reporter increase was -10.3% (inactive).
With `CCc1ccc(NC(=O)C(=O)NNC(=O)c2cccs2)cc1` the reporter increase was 12.8% (inactive).
With `CCc1ccc(/C=C2\SC(N3CCOCC3)=NC2=O)cc1` the reporter increase was 6.21% (inactive).
With `CCOC(=O)Cc1csc(NC(NC(=O)OCC)(C(F)(F)F)C(F)(F)F)n1` the reporter increase was -0.744% (inactive).
For `C=C(C)CSc1nnc(-c2ccc(C)cc2)n1N`, the reporter increase was 57.8% (active).
With `Cc1noc(C)c1CCC(=O)O` the reporter increase was -5.69% (inactive).
With `Cc1cccc(S(=O)(=O)N2CC[C@@H]3[C@H]2c2cc(C#Cc4ccc(F)cc4)ccc2N[C@@H]3CO)c1` the reporter increase was 1.22% (inactive).
In the case of `O=C(NCC1CCCCC1)NCC1CCCCC1`, the reporter increase is reported as 44.8% (active).
With `COc1ccc(C(=O)Nc2cc(C)c(NC(=O)c3ccccc3OC)cn2)cc1` the reporter increase was 34.2% (inactive).
For `Cc1ccc(Cc2c(-c3ccco3)nc3ccc(Cl)cn23)cc1`, the reporter increase was -7.76% (inactive).
With `CCS(=O)(=O)Nc1ccc2c(c1)C(=O)N(C)C[C@@H](OC)[C@@H](C)CN(C(=O)COC)[C@H](C)CO2` the reporter increase was -2.28% (inactive).
For `COc1ccc(-c2cc3ncccc3cn2)cc1`, the reporter increase was 10.9% (inactive).
In the case of `CC1CCN(c2ccc(-c3ccc(NC(=O)c4ccco4)cc3)nn2)CC1`, the reporter increase is reported as 55.6% (active).
For `C[C@H](CO)N1C[C@H](C)[C@@H](CN(C)Cc2ccncc2)OCCCC[C@H](C)Oc2ccc(NS(=O)(=O)c3ccc(Cl)cc3)cc2C1=O`, the reporter increase was 0.433% (inactive).
In the case of `COc1ccc(C2=NN(C(=O)CSc3nnnn3C)C(c3ccco3)C2)cc1` (stereo not given), the reporter increase is reported as 18% (inactive).
In the case of `CC(=O)N(C)C[C@@H]1Oc2ncc(-c3ccccc3F)cc2C(=O)N([C@H](C)CO)C[C@@H]1C`, the reporter increase is reported as -1.47% (inactive).
With `O=C(NCc1ccccc1)c1onc(CSc2nc3ccccc3[nH]2)c1C(=O)NCc1ccccc1` the reporter increase was -3.03% (inactive).
With `COc1ccccc1-c1nnc(SCC(=O)Nc2ccccc2)o1` the reporter increase was 50.9% (active).
With `O=C(c1cccs1)N1CCCC(c2nc(-c3ccc(F)cc3)no2)C1` (stereo not given) the reporter increase was 51.6% (active).
With `O=C(NCCCN1CCOCC1)c1cc(-c2ccccc2F)no1` the reporter increase was 19.6% (inactive).
With `CC(=O)N1CCN(CC(=O)Nc2ccc(C)c(F)c2)CC1` the reporter increase was -6.19% (inactive).
For `COc1ccc(NC(=O)Nc2ccc3c(c2)[C@@H]2C[C@H](CC(=O)N[C@@H](C)c4ccccc4)O[C@@H](CO)[C@@H]2O3)cc1`, the reporter increase was -1.34% (inactive).
In the case of `COc1ccc(Cc2nc3ccc(C(=O)NCC4CCOCC4)cc3o2)cc1OC`, the reporter increase is reported as 21% (inactive).
With `C/C=C/c1ccc([C@H]2[C@@H](CO)N(C(=O)CC)[C@H]2CN(C)C(=O)C2CC2)cc1` the reporter increase was 5.87% (inactive).
For `CCCNC(=O)N[C@H]1C=C[C@@H](CC(=O)NC2CCCCC2)O[C@H]1CO`, the reporter increase was 0.216% (inactive).
In the case of `COC(=O)CCC(=O)N1CCCC(CO)(Cc2ccccc2)C1` (stereo not given), the reporter increase is reported as 88.3% (active).
For `CC(C)CC#Cc1cnc2c(c1)C(=O)N([C@H](C)CO)C[C@H](C)[C@@H](CN(C)C(=O)Cc1cccnc1)O2`, the reporter increase was -2.07% (inactive).
In the case of `CC(C)(C)C1CCC(=NNC(=O)c2cc(-c3ccccc3)n[nH]2)CC1` (stereo not given), the reporter increase is reported as -0.812% (inactive).
In the case of `COc1ccc(/C=N/NC(=O)C2CC2)c(OC)c1OC`, the reporter increase is reported as -5.72% (inactive).
With `COc1ccccc1-c1nnc(SCC(=O)N2CC(C)CC(C)C2)o1` (stereo not given) the reporter increase was 0.0545% (inactive).
In the case of `C[C@@H]1CN([C@H](C)CO)S(=O)(=O)c2ccc(C#C[C@@H](C)O)cc2O[C@H]1CN(C)CC1CC1`, the reporter increase is reported as 2.12% (inactive).
With `O=C(c1c(Cl)nc2sccn12)N1CCCc2ccccc21` the reporter increase was -5.89% (inactive).
For `CCC(C(=O)OC)n1cnc2c(oc3ccccc32)c1=O` (stereo not given), the reporter increase was 2.51% (inactive).
With `COC(=O)c1cnc(Nc2cc(C)ccc2OC)c2ccccc12` the reporter increase was -2.74% (inactive).
For `CC(=O)c1c(C)[nH]c(C(=O)OCC(=O)Nc2c(C)cccc2C)c1C`, the reporter increase was -23.7% (inactive).
For `Cc1ccc(S/C(=N\S(=O)(=O)c2ccc(Cl)cc2)c2ccccc2)cc1`, the reporter increase was -7.08% (inactive).
With `CCCNC(=O)[C@@H]1[C@@H](CO)[C@@H]2Cn3c(cccc3=O)[C@H]1N2C(=O)C1CCC1` the reporter increase was 3.3% (inactive).
In the case of `O=C(Cc1ccc(Cl)cc1)NC(=S)Nc1ccccc1O`, the reporter increase is reported as 2.82% (inactive).
